# Test results from PubChem BioAssay (EPA / NIEHS).
# Results filed as inconclusive are left out. Calls of active or inactive are those of the source. The calls were made as follows, unless noted: active = hit-call score of the fitted dose curve at least 0.9, where 1 is the maximum; inconclusive = response in the unintended direction; inactive = score below 0.9.
# What was measured:
# [1] = biological target: Cellular tumor antigen p53 (Homo sapiens) (UniProt P04637); experiment: TOX21_p53_BLA_p2_ratio: Tox21 HCT-116 p53 Agonism Beta-lactamase Assay, Ratio, Phase 2 (AID 2283592)
# Sequence of Cellular tumor antigen p53 (Homo sapiens) (P04637 whole entry, looked up): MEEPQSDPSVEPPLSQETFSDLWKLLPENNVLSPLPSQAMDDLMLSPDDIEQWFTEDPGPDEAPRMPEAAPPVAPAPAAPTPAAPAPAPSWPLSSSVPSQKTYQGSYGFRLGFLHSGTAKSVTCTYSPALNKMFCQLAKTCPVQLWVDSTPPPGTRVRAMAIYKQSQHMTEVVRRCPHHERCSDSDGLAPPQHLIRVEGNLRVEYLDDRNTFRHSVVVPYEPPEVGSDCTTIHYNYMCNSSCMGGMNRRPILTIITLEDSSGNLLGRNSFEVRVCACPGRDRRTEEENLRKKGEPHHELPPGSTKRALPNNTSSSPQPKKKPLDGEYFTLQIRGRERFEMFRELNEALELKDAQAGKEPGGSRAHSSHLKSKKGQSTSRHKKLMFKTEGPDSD
# Outline: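 Human colon HCT116 cells with an inducible p53 beta-lactamase reporter are exposed to test chemicals for 16 h at 37C. Reporter induction is read as the 460/530 nm emission ratio after CCF4-AM loading, normalized to DMSO.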
# [2] = TOX21_p53_BLA_p3_viability: Viability Assessment in the Tox21 HCT-116 p53 Agonism Beta-lactamase Assay, Phase 3 (AID 2283593);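 also: cells exposed to compound for 16 h before reading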
# Outline: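 Cellular ATP was quantified by CellTiter-Glo luminescence, read after 30 min at room temperature. Beforehand, HCT116 cells (4000/well) received compound 5 h post-seeding, 217-fold diluted from DMSO, then incubated 16 h at 37C.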
# [3] = TOX21_p53_BLA_p4_viability: Viability Assessment in the Tox21 HCT-116 p53 Agonism Beta-lactamase Assay, Phase 4 (AID 2283597);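 also: hits lower the luminescence signal meaning cytotoxicity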
# Outline: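 Luminescent ATP readout (CellTiter-Glo, 30 min, room temperature) in the same wells as the p53 bla ratio. HCT116 cells were treated for 16 h at 37C with DMSO-dissolved compounds.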
# [4] = biological target: Cellular tumor antigen p53 (Homo sapiens) (UniProt P04637); experiment: TOX21_p53_BLA_p5_ratio: Tox21 HCT-116 p53 Agonism Beta-lactamase Assay, Ratio, Phase 5 (AID 2283599)
# Outline: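 Beta-lactamase reporter ratio (blue 460 nm over green 530 nm, 405 nm excitation) after 2 h CCF4-AM loading, in HCT-116 cells exposed 16 h at 37 C to compounds pinned at 217-fold dilution. Increases relative to DMSO baseline scored.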
# [5] = TOX21_p53_BLA_p5_viability: Viability Assessment in the Tox21 HCT-116 p53 Agonism Beta-lactamase Assay, Phase 5 (AID 2283600)
# Outline: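 Seeded cells (4000/well) settle 5 h before compound addition. Plates then incubate 16 h at 37C, receive FRET substrate for 2 h, and finally CellTiter-Glo, with luminescence measured after a 30 min room-temperature incubation.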
# [6] = biological target: Cellular tumor antigen p53 (Homo sapiens) (UniProt P04637); experiment: TOX21_p53_BLA_p4_ratio: Tox21 HCT-116 p53 Agonism Beta-lactamase Assay, Ratio, Phase 4 (AID 2283601)
# Outline: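 Signal is the blue/green (460nm/530nm) ratio of cleaved versus uncleaved CCF4-AM substrate, read after 2 h substrate loading. Cells were HCT116 carrying the p53-responsive beta-lactamase reporter, dosed 16 h at 37C, 5% CO2; CellTiter-Glo measured in parallel.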
# [7] = CCTE_Harrill_HTTr_Viability_MCF7: CCTE's 6-hour Cell Viability Assessment for the High-Throughput Transcriptomics (HTTr) Platform, in MCF-7 cells cultured in DMEM + 10% fetal bovine serum, Harrill Lab (AID 2284010; active = hit-call score of the fitted dose curve at least 0.9, where 1 is the maximum; inactive = score below 0.9)
# Outline: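 Membrane integrity was scored by high-content imaging of propidium iodide dye exclusion after a 6 h exposure across an eight-point dilution series. Data were fitted bidirectionally relative to DMSO as negative control and baseline.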
# [8] = CCTE_Harrill_HTTr_Apoptosis_MCF7: CCTE's 6-hour Apoptosis Assessment for the High-Throughput Transcriptomics (HTTr) Platform, in MCF-7 cells cultured in DMEM + 10% fetal bovine serum, Harrill Lab (AID 2284011; active = hit-call score of the fitted dose curve at least 0.9, where 1 is the maximum; inactive = score below 0.9)
# Outline: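 Apoptosis in MCF-7 cells grown in DMEM with 10% fetal bovine serum was scored after a six hour exposure by high content imaging of caspase-3/7 activation (CellEvent Caspase 3/7 Green), with DMSO serving as negative control and baseline.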
# [9] = CCTE_Harrill_HTTr_CellCount_MCF7: CCTE's Cell Proliferation Assessment for the High-Throughput Transcriptomics (HTTr) Platform, Harrill Lab (AID 2284012);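 also: cells exposed to compound for six hours; intended direction is loss of nuclei count meaning fewer cells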
# Outline: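 MCF-7 cells were exposed for 6 h to an eight-point dilution series; Hoechst-labeled nuclei were counted by high content imaging. Curves were fitted bidirectionally against DMSO as negative control and baseline, with signal loss indicating reduced cell count.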
# [10] = biological target: Cellular tumor antigen p53 (Homo sapiens) (UniProt P04637); experiment: TOX21_p53_BLA_p3_ratio: Tox21 HCT-116 p53 Agonism Beta-lactamase Assay, Ratio, Phase 3 (AID 2283596)
# Outline: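 HCT116 p53-bla cells (4000/well) given compound in DMSO (217-fold dilution) after 5 h, incubated 16 h at 37C. CCF4-AM substrate 2 h at room temperature; 460/530 nm emission ratio, gain fitted against DMSO.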
structure (smiles),measurement,setting,value
Fc1ccc([C@@H]2CCNC[C@H]2COc2ccc3c(c2)OCO3)cc1,outcome,[1],inactive
same,outcome,[2],inactive
same,AC50,[3],37.4 µM (active)
same,outcome,[4],inactive
same,outcome,[5],inactive
same,outcome,[6],inactive
Cc1cccc2sc(N)nc12,outcome,[1],inactive
same,outcome,[2],inactive
same,outcome,[3],inactive
same,outcome,[4],inactive
same,outcome,[5],inactive
CN(C(=O)C(Cl)Cl)c1ccc(OC(=O)c2ccco2)cc1,outcome,[1],inactive
same,outcome,[2],inactive
same,outcome,[3],inactive
CC1(C)C(\C=C/C=C\C=C/C=C2/N(CCCCS(=O)(=O)O)c3ccc4ccccc4c3C2(C)C)=[N+](CCCCS(=O)(=O)[O-])c2ccc3ccccc3c21,outcome,[1],inactive
same,outcome,[2],inactive
same,outcome,[3],inactive
same,outcome,[4],inactive
same,outcome,[5],inactive
same,outcome,[6],inactive
C=CC1CC2C=CC1C2 (stereo not given),outcome,[1],inactive
same,outcome,[2],inactive
same,outcome,[3],inactive
same,outcome,[4],inactive
same,outcome,[5],inactive
same,outcome,[6],inactive
CCCCCC(=Cc1ccccc1)CO,outcome,[1],inactive
same,outcome,[2],inactive
same,outcome,[3],inactive
same,outcome,[4],inactive
same,outcome,[5],inactive
CC(=O)Nc1c(I)c(C(=O)O)c(I)c(N(C)C(C)=O)c1I,outcome,[1],inactive
same,outcome,[2],inactive
same,outcome,[3],inactive
same,outcome,[4],inactive
same,outcome,[5],inactive
same,outcome,[6],inactive
CC(=O)OC(C(=O)c1ccccc1)c1ccccc1 (stereo not given),outcome,[1],inactive
same,outcome,[2],inactive
same,outcome,[3],inactive
same,outcome,[4],inactive
same,outcome,[6],inactive
ICCc1ccccc1,outcome,[1],inactive
same,outcome,[2],inactive
same,outcome,[3],inactive
same,outcome,[4],inactive
same,outcome,[6],inactive
CCc1ccccc1CC,outcome,[1],inactive
same,outcome,[2],inactive
same,outcome,[3],inactive
same,outcome,[4],inactive
same,outcome,[6],inactive
same,outcome,[7],inactive
same,outcome,[8],inactive
same,outcome,[9],inactive
O=C[C@H](O)[C@@H](O)[C@H](O)[C@H](O)CO,outcome,[1],inactive
same,outcome,[10],inactive
same,outcome,[3],inactive
same,outcome,[5],inactive
same,outcome,[6],inactive
